Laboratory results published in PubChem BioAssay (NCI).
Values joined by “and” are separate entries in the source; they are usually repeats but may differ in a detail not shown here. Identical values can stand only once. The panel holds about 83,000 compounds, 20% with a hit somewhere; the sample as a whole holds those more often.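 Testing used 96-well plates and a 48-hour single-concentration exposure. Example: -40 means 40% of the starting cells died.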 Active and inactive are the calls of the source. The calls were made as follows: active = growth percent below 10; inactive = the rest.

Each compound was assayed on MDA-MB-468 breast (assay: NCI-60 one-dose screen, 48 h (100 = growth as untreated, 0 = no growth, -100 = all killed)). Settings: 10 µM unless noted.
With CCOC(=O)NNC(=S)Nc1ccccc1 the growth was 97.7% (inactive).
With O=C(Nc1cccc(Br)c1)Oc1ccc(Cl)c2cccnc12 the growth was -9.1% [100 µM] (active).
With CSc1nc(N)c(N=Nc2ccc(S(=O)(=O)Nc3nnc(C)s3)cc2)c(=O)[nH]1 the growth was 93.4% (inactive).
COc1ccc(C(=O)N/N=C/c2ccc(O)cc2O)cc1Nc1ccnc(C(F)(F)F)c1 was tested, and the growth was 29.2% (inactive).
CCCCNC(=O)C(=O)NCCCC was tested, and the growth was 102% (inactive).
For Cc1cc(Cl)nc(N(CCCNc2ccnc3cc(Cl)ccc23)Cc2ccco2)n1, the growth was 0.466% (active).
CC(=O)Nc1scc[n+]1Cc1ccccc1 was tested, and the growth was 103% (inactive).
For NS(=O)(=O)c1ccc(Nc2nc(N/N=C/c3ccccn3)nc(Nc3ccccc3)n2)cc1, the growth was -29.7% (active).
For Cc1nnc2c3nnc(-c4ccc(Cl)cc4)n3c3ccccc3n12, the growth was 100% (inactive).
With CC(=O)c1c(C)c2cnc(Nc3ccc(N4CCNCC4)cn3)nc2n(C2CCCC2)c1=O the growth was 26.9% (inactive).
Cn1cc(-c2ccc3nc(-c4ccc(CC(=O)Nc5cc(C(C)(C)C)no5)cc4)cnc3c2)cn1 was tested, and the growth was 14.8% [30 µM] (inactive).
In the case of COC(=O)CCCCN=Cc1c(O)c(O)c(C(C)C)c2cc(C)c(-c3c(C)cc4c(C(C)C)c(O)c(O)c(C=NCCCCC(=O)OC)c4c3O)c(O)c12, the growth is reported as 18.6% (inactive).
In the case of COc1cc(C(=C2O[C@@H]([C@H]3COC(C)(C)O3)[C@H]3OC(C)(C)O[C@@H]23)c2cc(OC)c(OC)c(OC)c2)cc(OC)c1OC, the growth is reported as 106% (inactive).
In the case of COc1cc(Nc2cc(C)nc(N3CCN(c4ccnc5cc(Cl)ccc45)CC3)n2)cc(OC)c1, the growth is reported as 11.2% (inactive).
In the case of COc1cc(Cn2cc3c(c2)-c2onc(CN4CCCC4)c2CC3)cc(OC)c1OC, the growth is reported as 82.7% (inactive).
With CCCCc1n(Cc2ccc3ccccc3n2)cc[n+]1Cc1ccc2ccccc2n1 the growth was -30% (active).
O=C(CNC(=O)c1cccc2ccccc12)Nc1ccccc1Cc1ccccc1 was tested, and the growth was 13.7% [5 µM] (inactive).
COc1ccc(C2C=C(c3ccc(N)cc3)N=C3SC=CN32)cc1OC (stereo not given) was tested, and the growth was 101% (inactive).
With O=C(CCN1CCOCC1)Nc1ccc(Cn2nnc3c2C(=O)c2nnn(Cc4ccc(NC(=O)CCN5CCOCC5)cc4)c2C3=O)cc1 the growth was -72.2% (active).
With N#C/C(=C\c1ccc(-c2ccc(Cl)c(Cl)c2)o1)C(=O)Nc1ncc(Cc2ccc(Cl)cc2)s1 the growth was 22.1% (inactive).
For CCN1CCN(Cc2ccc(NC(=O)c3cccc(C#Cc4cccc5[nH]nc(N)c45)c3)cc2C(F)(F)F)CC1, the growth was -30.6% (active).
O=C1CNCCN1 was tested, and the growth was 106% (inactive).
With Cc1ccc(/C=N/Nc2nc(Nc3ccccc3)nc(-n3nc(C)cc3C)n2)cc1 the growth was 60.9% (inactive).
CCN(CC)c1ccc(/C=C2\Oc3ccc(O)c(I)c3C2=O)cc1 was tested, and the growth was 61.6% (inactive).
O=C1NC(=O)C(Cc2ccc(OCc3ccc(-c4ccc(Cl)cc4Cl)cc3)cc2)S1 (stereo not given) was tested, and the growth was 14.3% (inactive).
In the case of N#Cc1c(-c2ccco2)nc2c(c(-c3ccccc3)nn2-c2ccccc2)c1-c1ccc(O)cc1, the growth is reported as 92.4% (inactive).
CCCC(=O)OCC1OC(n2cnc3c(=S)nc(N)[nH]c32)C(OC(=O)CCC)C1OC(=O)CCC (stereo not given) was tested, and the growth was 47.7% (inactive).
With CCN(CC)CCc1nc(-c2ccccc2)no1 the growth was -1.63% (active) and 78.5% (inactive).
S=C(c1cccs1)N1CCN(c2cccc(Cl)c2)CC1 was tested, and the growth was 85.8% (inactive).
For COc1ccc(C(=O)c2ccc(OC)c(OC)c2OC)cc1, the growth was -7.95% (active) and -19% (active).
For CCN1CC(CCN2CCOCC2)C(C(c2ccccc2)c2ccccc2)C1=O (stereo not given), the growth was 102% (inactive).
In the case of CN1C(=O)N(C)C2(c3ccccc3)n3c(s/c(=C\c4ccccc4)c3=O)=NNC12c1ccccc1 (stereo not given), the growth is reported as 80.8% (inactive).
For COc1ccc(C(=O)c2cc3c(N)c(C(=O)Nc4cccc(Cl)c4C)sc3nc2C)cc1, the growth was -2.98% (active).
For Cc1ccccc1CNC(=O)C1CN(c2ccc(Cl)cc2)N(c2ccc(Cl)cc2)C1=O (stereo not given), the growth was 83.2% (inactive).
In the case of CC(C)(C)OC(=O)N1CCN(S(=O)(=O)/N=C2\NC(=O)NC2=C(Cl)Cl)CC1, the growth is reported as 63.7% (inactive).
In the case of CCOC(=O)CC1CSC(Nc2ccccc2)=N1 (stereo not given), the growth is reported as 106% (inactive).
COc1ccc(C(=O)/C=C/c2c(OC)cc(OC)cc2OC)c(OC)c1 was tested, and the growth was -25.1% (active).
In the case of NC(=O)c1c(Nc2ccccc2)nn2cc(-c3nc4ccccc4s3)c(N)nc12, the growth is reported as 101% (inactive).
With O=C1CC[C@@H](C(=O)N[C@H]2CSSC[C@@H](C(=O)N/C=C/c3ccc(O)cc3)NC(=O)[C@H](Cc3ccccc3)NC(=O)[C@@H]3CCCN3C(=O)[C@@H]3CCCN3C2=O)N1 the growth was 89.5% (inactive).
For COc1ccc(Cn2cc3c(c2-c2ccccc2)CCc2cnoc2-3)cc1N, the growth was 10.4% (inactive).
